Measurements reported in PubChem BioAssay AID602250 (The Scripps Research Institute Molecular Screening Center, 2012).
Out of some 360,000 compounds screened, about 2,200 (0.61%) were called active.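 How the source made its calls: active means inhibition above a per-plate cutoff, the plate's mean sample inhibition plus 3 SD (cut at about 24% in these data); inactive means the rest.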 The sample as a whole holds a higher share of actives than the screen did.

Assay: calcium signal blockers in parental CHO-K1 cells – cell-based, Fluo-8 calcium fluorescence, full deck, 1536-well, counter-screen for M1 antagonist project, primary screen (AID 602250);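 further: 0% = DMSO plus EC80 ATP and 100% = DMSO alone without ATP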
Details: ATP-induced calcium, Fluo-8 fluorescence, at 3 µM, stronger effect = higher value
With `Cc1cc(C)c2oc(C(=O)Nc3ccc(S(=O)(=O)Nc4nccc(C)n4)cc3)cc(=O)c2c1` the inhibition was -10.7% (inactive).
With `CCC(C)(C(=O)Nc1ccccc1C)N(C(=O)CNC(C)=O)c1ccc(C)cc1` (centres undefined) the inhibition was -1.48% (inactive).
For `CN(C(=O)CN1C(=O)NC(C)(CCc2ccccc2)C1=O)c1ccccc1` (centres undefined), the inhibition was -3.27% (inactive).
For `CCCN(C(=O)CSc1nnnn1C)c1c(N)n(Cc2ccccc2)c(=O)[nH]c1=O`, the inhibition was 4.6% (inactive).
For `O=C(c1ccc(S(=O)(=O)N2CCCC2)cc1)N1CCN(c2ccccc2F)CC1`, the inhibition was -8.35% (inactive).
For `O=C(CN1CCN(S(=O)(=O)c2ccc3ccccc3c2)CC1)NC(=O)NC1CCCCC1`, the inhibition was -2.87% (inactive).
For `CCC1=NN(C(=O)Cc2ccc([N+](=O)[O-])cc2)C(O)(c2ccc(Br)cc2)C1` (centres undefined), the inhibition was -13.2% (inactive).
For `COc1ccc(-c2nc(SCC(=O)N3CCOCC3)n[nH]2)cc1`, the inhibition was -11.8% (inactive).
With `CN(C(=O)CSc1nnc(-c2n[nH]c3ccccc23)o1)c1ccccc1` the inhibition was -5.61% (inactive).
For `CCn1c(=O)c(=O)[nH]c2c(=O)oc3ccc(S(=O)(=O)Nc4ccc(OC)cc4)cc3c21`, the inhibition was -7.54% (inactive).
With `O=C(NNc1nc(N2CCCC2)nc(N2CCCC2)n1)c1ccccc1` the inhibition was -8.06% (inactive).
For `CN1OC[C@@H]2CN(C(=O)c3cccc4ccccc34)[C@H](c3ccc(N4CCCCC4)cc3)C[C@@H]21`, the inhibition was 16.5% (inactive).
With `O=C(N[C@H]1C/C=C\C(c2ccc(F)cc2)N(Cc2ccccc2)C(=O)C1)OCC1c2ccccc2-c2ccccc21` (some centres undefined) the inhibition was -13% (inactive).
In the case of `COc1ccc(N2C(=O)CC(Sc3n[nH]c(-c4ccc(C)cc4)n3)C2=O)cc1` (centres undefined), the inhibition is reported as 24.5% (active).
For `CCCCC(=O)NNC(=S)NC(=O)C(c1ccccc1)c1ccccc1`, the inhibition was 61.1% (active).
With `CN(Cc1cccnc1)C(=O)c1cc(COc2ccc3ncccc3c2)on1` the inhibition was 37.4% (active).
With `Cc1ccc(S(=O)(=O)c2ccc(Cl)cc2)cc1S(=O)(=O)NC(C(=O)O)C(C)C` (centres undefined) the inhibition was -0.98% (inactive).
For `CN(C)S(=O)(=O)c1cccc(NC(=O)COC(=O)C2(c3ccccc3F)CCCC2)c1`, the inhibition was 0.69% (inactive).
With `Cc1cc(C)n2c(Nc3c(C)cccc3C)c(CCc3ccccc3)nc2n1` the inhibition was 2.51% (inactive).
For `COC(=O)c1ccc(C(=O)NC2CC(C)(C)Cc3c2cnn3-c2ccc(F)cc2)nc1` (centres undefined), the inhibition was -7.53% (inactive).
In the case of `N#Cc1cc([N+](=O)[O-])ccc1NCC1CCCO1` (centres undefined), the inhibition is reported as -8.37% (inactive).
In the case of `Cn1c(=O)[nH]c(=O)c2c1nc(N(CCO)Cc1ccccc1)n2Cc1ccccc1Cl`, the inhibition is reported as -11.1% (inactive).
For `NC(=O)c1ncn([C@@H]2O[C@H](CN=C3NS(=O)(=O)c4ccccc43)[C@@H](O)[C@H]2O)n1`, the inhibition was -7.18% (inactive).
For `COC(=O)c1nc(NC(=O)c2ccc(F)cc2)n[nH]1`, the inhibition was -11.8% (inactive).
With `CC(=O)Nc1cccc(/C(C)=N/NC(=O)c2c(-c3ccccc3Cl)noc2C)c1` the inhibition was 10.5% (inactive).
In the case of `CCn1c(=S)[nH]c2cc(S(=O)(=O)N3CCOCC3)ccc21`, the inhibition is reported as -3.41% (inactive).
With `CC1=C(C(=O)N(C)C)CC(CC(=O)NCCN2CCOCC2)C(=O)N1Cc1ccccc1` (centres undefined) the inhibition was -3.35% (inactive).
With `O=C(N/N=C/c1ccc(OCC2COCCO2)cc1)c1ccc(Br)cc1` (centres undefined) the inhibition was -8.18% (inactive).
For `O=C1NC(=O)C2C1C(c1ccc([N+](=O)[O-])cc1)=NN2Cc1ccccc1` (centres undefined), the inhibition was -6.56% (inactive).
For `Cc1ccc(Sc2cc(N3CCOCC3)nc(-c3ccccc3)n2)cc1`, the inhibition was -3.23% (inactive).
For `O=C(CNS(=O)(=O)c1ccccc1)NCC(=O)OCc1ccccc1F`, the inhibition was -0.17% (inactive).
In the case of `COc1ccc(-c2nn(C)c(=O)c3ccccc23)cc1NC(=O)COc1ccccc1`, the inhibition is reported as 23.8% (active).
In the case of `O=C(COc1ccc(F)cc1)N(CC1=CCS(=O)(=O)C1)c1ccccc1`, the inhibition is reported as -14.8% (inactive).
With `Nc1nnc(SCC(=O)Nc2ccc3nc(SCC(=O)Nc4ccccc4)sc3c2)s1` the inhibition was 30% (active).
For `O=C(CN1C(=O)NC2(CCCC2)C1=O)NCC1CCCO1` (centres undefined), the inhibition was -10.5% (inactive).
For `CCn1c(CNC(=O)c2cc(OC)c(OC)c(OC)c2)cc2cc(C)ccc21`, the inhibition was 36.1% (active).
In the case of `Cc1ccc([C@H]2N[C@]3(CCCN(CC4CCCCC4)C3=O)[C@H]3C(=O)N(Cc4ccccc4)C(=O)[C@@H]23)cc1`, the inhibition is reported as -0.53% (inactive).
In the case of `C/C(=N/OC(=O)c1cccc(C(F)(F)F)c1)c1cnccn1`, the inhibition is reported as -1.12% (inactive).
With `C=CCC1(CC=C)CCCN1C(=O)c1cc(COc2ccc(-n3cncn3)cc2)on1` the inhibition was 31.3% (active).
In the case of `CCOc1ccc(C2NC(=S)NC3=C2CCc2ccccc23)cc1` (centres undefined), the inhibition is reported as 4.36% (inactive).
In the case of `CCCC(C)c1nnc(NC(=O)C2CC(=O)N(c3ccc(OCC)cc3)C2)s1` (centres undefined), the inhibition is reported as -4.36% (inactive).
For `CCOc1ccccc1N1C(=O)CC(Sc2nccc(C)n2)C1=O` (centres undefined), the inhibition was -15.2% (inactive).
For `Nc1ccccc1C(=O)NC1CCCCNC1=O` (centres undefined), the inhibition was -4.31% (inactive).
With `Cc1ccccc1C1=NC(C(F)(F)F)(C(F)(F)F)c2c(n(-c3ccc(F)cc3)c(=O)[nH]c2=O)N1` the inhibition was -9.81% (inactive).
For `O=C(O)/C=C/c1ccc(S(=O)(=O)N2CCCCCC2)cc1`, the inhibition was -2.18% (inactive).
With `Cc1ccc(Cn2nnc3c(=O)[nH]c(C4CCN(S(=O)(=O)/C=C/c5ccccc5)CC4)nc32)cc1` the inhibition was -19.1% (inactive).
In the case of `O=C(/C=C(O)/C=C/c1ccc(O)cc1)/C=C/c1ccc(O)cc1`, the inhibition is reported as 31.8% (active).
In the case of `COc1cc(-c2nnc(Cn3cc(C(F)(F)F)ccc3=O)o2)cc(OC)c1OC`, the inhibition is reported as 27.6% (active).
In the case of `CN1OC(COC(=O)c2ccc(Cl)cc2)CC1c1ccccc1` (centres undefined), the inhibition is reported as 28.7% (active).
For `CC(=O)c1c(C)[nH]c(C(=O)COC(=O)CCOc2ccc(C)cc2)c1C`, the inhibition was 4.03% (inactive).
In the case of `CC(C)n1cnc2c(NCc3ccccc3)cc(OCC3CCN(C)CC3)cc21`, the inhibition is reported as -18.6% (inactive).
In the case of `CCc1ccc2oc(=O)cc(CN3CCCCC3C)c2c1` (centres undefined), the inhibition is reported as -11.8% (inactive).
In the case of `CCCN(CCc1ccccc1)C1CCc2c(O)cccc2C1` (centres undefined), the inhibition is reported as 27.5% (active).
In the case of `COc1ccc(C(=O)NC(=S)N2CCNC(=O)C2CC(=O)OC(C)C)cc1` (centres undefined), the inhibition is reported as -6.8% (inactive).
In the case of `N/C(=N\OC(=O)/C=C/c1ccccc1)c1ccc(Br)cc1`, the inhibition is reported as 24.5% (active).
With `Cc1ccccc1CSCCNC(=O)c1ccc(N(C)S(=O)(=O)c2ccccc2)cc1` the inhibition was -7.28% (inactive).
With `O=C(Cc1cccs1)Nc1ccc([N+](=O)[O-])cc1` the inhibition was 23.9% (active).
For `O=C(C1CC1)N1N=C2CCCCC2C1(O)C(F)(F)F` (centres undefined), the inhibition was 3.71% (inactive).
With `O=C(Nc1c(C(=O)N2CCCCC2)cnn1-c1ccccc1)c1ccco1` the inhibition was -0.49% (inactive).
With `COc1ccccc1OCC(=O)OCc1cc(-c2ccco2)on1` the inhibition was -11.2% (inactive).
In the case of `CC(C)c1nc(SCC(=O)NC(=O)NC(C)(C)C)n[nH]1`, the inhibition is reported as -2.13% (inactive).
With `O=C(O)CCCCCCCCc1cn(CN2C(=O)c3ccccc3C2=O)nn1` the inhibition was 12.6% (inactive).
With `S=C(NCC1COc2ccccc2O1)Nc1ccc(Br)cc1` (centres undefined) the inhibition was 32.9% (active).
For `Cc1nn(Cc2ccc(Cl)c(Cl)c2)c(C)c1NC(=O)c1cc(C2CC2)on1`, the inhibition was -3.24% (inactive).
In the case of `CCOC(=O)C1(C)CCCN(C(=O)c2cccc(Cl)c2)C1` (centres undefined), the inhibition is reported as -16.1% (inactive).
With `CC(C)C(=O)Nc1ccc2c3c(cccc13)CC2` the inhibition was -5.37% (inactive).
With `Cc1c(-c2ccccc2)cn2c1-c1ccc(C)n1CC2` the inhibition was 43.4% (active).
In the case of `CCCCOc1ccc(N(CC(=O)NC(C)C)C(=O)CCC(=O)Nc2ccccn2)cc1`, the inhibition is reported as 23.1% (inactive).
With `O=C(O)CCn1c(SCc2cc(=O)n3ccccc3n2)nc2ccsc2c1=O` the inhibition was -10.2% (inactive).
For `Fc1ccccc1CCNc1nnnn1-c1ccccc1`, the inhibition was -1.72% (inactive).
With `COc1ccccc1-n1c(C)nc2cc(C(=O)NCc3ccc4c(c3)OCO4)ccc21` the inhibition was -1.86% (inactive).
With `O=C(NCC(c1cccs1)N1CCOCC1)c1cc(Cl)ccc1[N+](=O)[O-]` (centres undefined) the inhibition was 10.5% (inactive).
In the case of `Cc1ccc(S(=O)(=O)N2C[C@]3(O)C[C@@H]4C(=O)N(c5ccccc5)C(=O)[C@@H]4C[C@]3(OC(=O)NC3CC3)C2)cc1`, the inhibition is reported as -3.35% (inactive).
With `N#Cc1c(N2CCCCC2)nc(N)c2c(N)nc(SCC(=O)O)cc12` the inhibition was -8.03% (inactive).
With `O=C(c1ccc(C(F)(F)F)cc1)C1CCCN(C(=O)c2csnn2)C1` (centres undefined) the inhibition was -23.1% (inactive).
With `CCN(CC)CC(=O)Nc1sc2c(c1C(=O)c1ccccc1C)CCC2` the inhibition was 3.09% (inactive).
For `CCC(=O)Nc1ccccc1C(=O)N1CCN(Cc2ccccc2)CC1`, the inhibition was 19.3% (inactive).
In the case of `CCN(CC)CCn1c2c(c(SCC(=O)Nc3ccc(C(C)C)cc3)nc1=O)CCC2`, the inhibition is reported as -0.47% (inactive).
In the case of `Cc1ccc(OS(=O)(=O)c2ccc(-c3csc(C)n3)s2)c(C)c1`, the inhibition is reported as -12% (inactive).
For `CC1CCCCN1S(=O)(=O)CCNC(=O)c1ccccc1` (centres undefined), the inhibition was 14.2% (inactive).
In the case of `Cc1nn(Cc2ccccc2)c(C)c1C(=O)N1CCN(CC(=O)Nc2ccccc2Cl)CC1`, the inhibition is reported as 23.9% (active).
With `CCO/N=C(/C)c1c(O)cc(-c2ccccc2)n(-c2ccccc2)c1=O` the inhibition was -7.62% (inactive).
For `CC1=C2C(=O)OC(c3ccoc3)C2(C)CCC1` (centres undefined), the inhibition was -12.4% (inactive).
With `FC(F)(F)Oc1ccc(NC(=S)NCc2ccccc2)cc1` the inhibition was 26.5% (active).
In the case of `COc1cc2ccc(C(C)=O)c(O)c2cc1OC`, the inhibition is reported as -2.14% (inactive).
With `COc1ccc(-c2cc(C(=O)N(C)CC(=O)Nc3ccccc3Cl)c3ccccc3n2)cc1OC` the inhibition was 7.04% (inactive).
For `Cc1c(Cl)cccc1NC(=O)Nc1ccc(C(=O)N2CCCC2)cc1`, the inhibition was -18.4% (inactive).
For `OC(CN=c1sc2ccccc2n1CC(O)COc1ccccc1)COc1ccccc1` (centres undefined), the inhibition was 62.5% (active).
With `CCN(C(=O)COC(=O)c1c(NC(C)=O)sc(C)c1C)C1CCS(=O)(=O)C1` (centres undefined) the inhibition was -7.84% (inactive).
For `CC(=O)c1ccc(NC(=O)CCNS(=O)(=O)c2cc(Br)cnc2N)cc1`, the inhibition was 0.07% (inactive).
In the case of `CCSc1nc(O)c(C(c2cccc(OC)c2)c2c(O)nc(SCC)[nH]c2=O)c(=O)[nH]1`, the inhibition is reported as -3.25% (inactive).
For `CC(C)Oc1ccc(S(=O)(=O)N2CCOCC2)cc1NC(=O)C1CSC2(C)CCC(=O)N12` (centres undefined), the inhibition was 0.94% (inactive).
In the case of `CCNC(=O)c1cc2c(c(-c3cccc(-c4cncnc4)c3)n1)[C@H](CCO)N(C(C)=O)C2`, the inhibition is reported as -11.6% (inactive).
With `CC(C)C(NC(=O)c1c(F)cccc1F)C(=O)NNC(=O)c1ccccc1` (centres undefined) the inhibition was -6.47% (inactive).
